USP28 inh: blocks human USP28 ubiquitin-rhodamine cleavage; Q96RU2; purified USP28, Ub-rhodamine cleavage fluorescence, 30 min; inhibition, % at 25 µM; 3% of 47,000 active; AID 1645857
USP8 block: blocks human USP8 ubiquitin-rhodamine cleavage. P40818. 4.2% of 47,000 active. inhibition, % at 20 µM. AID 1645853. purified USP8, Ub-rhodamine cleavage fluorescence, 30 min
USP30 block: inhibitors of human USP30 deubiquitinase; Q70CQ3; purified USP30, Ub-rhodamine cleavage fluorescence; inhibition, % at 25 µM; 5.3% of 47,000 active
Target sequence (Q70CQ3 whole entry, looked up): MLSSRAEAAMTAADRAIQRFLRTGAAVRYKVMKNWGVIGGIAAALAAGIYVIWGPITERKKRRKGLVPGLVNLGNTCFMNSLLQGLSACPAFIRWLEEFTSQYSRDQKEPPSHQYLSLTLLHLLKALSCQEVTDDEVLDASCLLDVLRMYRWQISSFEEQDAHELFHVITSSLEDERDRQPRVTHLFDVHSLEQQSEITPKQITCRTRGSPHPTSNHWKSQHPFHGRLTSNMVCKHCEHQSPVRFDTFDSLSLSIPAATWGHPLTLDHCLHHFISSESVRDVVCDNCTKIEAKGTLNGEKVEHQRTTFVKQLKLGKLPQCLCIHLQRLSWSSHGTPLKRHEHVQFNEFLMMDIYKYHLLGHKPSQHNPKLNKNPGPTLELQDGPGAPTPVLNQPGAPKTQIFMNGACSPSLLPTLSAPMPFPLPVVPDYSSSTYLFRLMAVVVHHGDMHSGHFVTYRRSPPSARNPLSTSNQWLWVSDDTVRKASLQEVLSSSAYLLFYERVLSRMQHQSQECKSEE
USP17 block: human USP17-like deubiquitinase inhibition; inhibition, % at 50 µM; A8MUK1; purified USP17, Ub-rhodamine cleavage fluorescence, 3 h; 6.5% of 47,000 active
Starred values were filed as active, the others as inactive; i = inactive; / = no result given. Compounds with a hit are over-represented: about 14% of the library has one in this group of screens. No stated cut-off is given here; in the data, active means inhibition above about 30%; inactive means the rest.

SMILES	USP28 inh	USP8 block	USP30 block	USP17 block
Cc1cc(C2CCCN2C(=O)Cc2ccccc2Cl)no1 (stereo not given)	6.8	-1.0	6.0	8.4
CCn1cnc2c1c(=O)n(CC(=O)NC1CCCC1)c(=O)n2Cc1ccccc1	1.0	5.9	6.8	7.1
CCc1oc2cc(O)ccc2c(=O)c1-c1ccc2c(c1)OCCO2	35.6*	6.2	5.3	-12.3
O=C1CC(C(=O)Nc2ccc3c(c2)OCO3)n2ncc(-c3ccccc3)c2N1 (stereo not given)	10.1	38.2*	0.1	13.7
COc1cc2c(cc1OC)CN(C(=O)CCSc1ccccc1Cl)CC2	19.3	9.7	25.3	16.3
CCOc1cccc2sc(N(Cc3cccnc3)C(=O)CCc3ccccc3)nc12	21.6	-1.6	79.8*	6.1
CCOC(=O)c1cc2c(ccn2C)n1CC(=O)N1CCN(c2ccccc2)CC1	-65.5	-12.0	-148.7	-36.8
O=C(NCc1ccc(C(F)(F)F)cc1)C1CCN(c2nc3nc[nH]c(=O)c3s2)CC1	10.5	-8.0	14.2	42.5*
CCOC(=O)c1c(C)[nH]c(C(=O)C(C)OC(=O)c2cccc(O)c2)c1C (stereo not given)	/	9.3	/	1.6
CC1=C(c2ccc(C)c(C)c2)S(=O)(=O)NC1=NCC(=O)NCCc1ccc(C)cc1	31.8*	4.0	69.0*	14.9
Oc1ccc(-c2nc3ccc(Cl)cn3c2NC2CCCCC2)cc1	0.2	-12.7	-6.1	67.2*
Cc1nn(-c2nc3ccccc3[nH]2)c2c1C(c1cccs1)CC(=O)N2 (stereo not given)	30.5*	38.4*	-18.5	52.3*
Cc1ccc2c(c1)c1ncn(Cc3nc(C)no3)c(=O)c1n2CC(=O)NCc1ccccc1	57.9*	35.3*	87.4*	71.5*
c1ccc2c(c1)CCN(Cc1nc(-c3ccc(N4CCOCC4)nc3)no1)C2	12.1	35.5*	-2.9	-1.4
COc1ccc(-c2noc(C3(c4ccc(OC)cc4)CCOCC3)n2)cc1	8.1	15.0	18.4	14.3
Cc1ccc2nc(CNc3cc(F)ccc3C)cc(=O)n2c1	-4.6	-3.5	-56.3	-12.3
CN1c2ccccc2CN(C(=O)C2CC2)CC1Cc1ccccc1 (stereo not given)	-0.2	0.1	-16.3	-0.2
O=C(OCC(=O)N1CCCc2ccccc21)c1cccc(F)c1	9.8	13.0	10.7	5.1
CCCOc1ccc(C2C3=C(CC(C)(C)CC3=O)Nc3ccccc3N2C(=O)c2ccccc2)cc1OC (stereo not given)	4.9	8.3	42.4*	17.9
Cc1cc(C)cc(-n2c(-c3ccccc3)cn3c4c(=O)n(C)c(=O)n(C)c4nc23)c1	-4.7	2.4	7.3	0.0
Cc1ccc(NC(=O)C2CCc3nc(N4CCOCC4)ncc3C2)cc1 (stereo not given)	-8.9	-25.2	-0.2	-13.9
CC(NC(=O)COc1ncnc2ccccc12)c1ccccc1 (stereo not given)	3.8	1.0	11.7	8.9
CN(C)S(=O)(=O)c1ccc(C(=O)Nc2sccc2C#N)cc1	-23.0	-12.3	-90.1	-6.7
CCOc1ccc(S(=O)(=O)[C@H]2CS(=O)(=O)C[C@@H]2NCCc2ccccc2)cc1	-10.8	-7.2	-21.3	-11.1
Cn1ncc2c(NCc3ccccc3)nc(N3CCCCC3)nc21	3.5	-11.2	-12.4	-5.8
SMILES	USP28 inh	USP8 block	USP30 block	USP17 block
Cc1ccccc1CC(=O)NCC(=O)Nc1nc2ccccc2[nH]1	26.8	6.9	31.8*	44.3*
O=C(Nc1cc(F)c2nc(N3CCOCC3)ccc2c1)C1CCCCC1	-7.9	71.5*	-37.8	22.5
O=C(Cc1nnc(NC(=O)Nc2ccc3c(c2)OCO3)s1)NCc1ccccc1	8.1	48.1*	6.0	8.3
Cc1oc2nc[nH]c(=O)c2c1C(=O)NCc1ccc(F)cc1	-4.8	12.8	-128.3	-8.1
O=C(CN1CCC(Nc2nc3c(c(=O)[nH]2)CCCC3)CC1)NC(c1ccccc1)c1ccccc1	6.6	17.3	-6.9	-2.8
Cc1ccc(C(=O)N2C[C@H](OCc3cccnc3)[C@H]3COC[C@H]32)o1	-12.5	-143.7	-36.5	-31.9
CCOC(=O)N1CCN(C(=O)c2[nH]nc3c2CCc2ccccc2-3)CC1	7.6	23.7	16.1	-12.0
Cc1ccc(S(=O)(=O)N2CCN(C(=O)CN3c4ccccc4CC3C)CC2)c(C)c1 (stereo not given)	-15.0	37.4*	-128.5	-7.3
O=S(=O)(Nc1ccc2oc(-c3ccncc3)nc2c1)c1ccccc1	32.1*	1.9	30.4*	54.5*
O=C(NC1CCCCC1)C(c1ccc(F)cc1)N(C(=O)C1COc2ccccc2O1)c1ccc2c(c1)OCO2 (stereo not given)	-0.1	41.4*	-31.4	-8.5
CNC(=O)c1c2n(c3ncccc13)CCN(S(=O)(=O)c1ccc(C(C)(C)C)cc1)C2	-15.9	0.3	-32.1	-23.7
COc1ccc(OCc2nc(-c3ccc(N4CCCCCC4)nc3)no2)cc1	-16.0	43.5*	-253.5	5.0
Cc1ccc(Cl)c(-n2nnc(C(=O)Nc3ccccc3C#N)c2C)c1	6.3	16.5	30.2*	56.1*
COc1ccc(Sc2nnc(C)c3nnn(Cc4ccc(F)cc4)c23)cc1	17.0	-107.3	28.5	32.1*
COc1cc2c(=O)n(CCCC(=O)NCC3CCCO3)c(=O)n(CC(=O)c3ccc(Cl)cc3)c2cc1OC (stereo not given)	-129.3	-14.1	i	-90.9
CCN1CC[C@@]2(C(=O)N3CCOCC3)CCN(C(=O)c3cccc(OC)c3)CC[C@@H]12	-7.7	-131.6	-5.5	-19.8
N#Cc1ccc(CC2(Cc3ccc(C#N)cc3)C(=O)N(Cc3ccccn3)C(=O)c3ccccc32)cc1	20.1	15.7	44.5*	15.8
O=C(NC1CC1)N1CCC2(CC1)CN(c1cccnc1)c1ccccc12	5.1	-112.0	-1.4	-19.4
Cc1c(C(=O)Nc2ccc(Oc3ccccc3)cc2)nnn1-c1cccc(Cl)c1	49.9*	12.6	24.7	16.1
CCCc1nc2sc3c(NCc4ccco4)ncnc3c2c2c1CCC2	80.2*	21.9	-21.1	-13.2
O=C(c1ccc2occc2c1)N1CCC(S(=O)(=O)c2ccc(-c3ccco3)cc2)CC1	19.9	78.2*	13.2	52.6*
O=C(NCc1ccc(F)cc1)NCc1cnn2ccccc12	-0.1	0.2	-0.5	0.3
COc1ccc(-c2ocnc2C(=O)Nc2cccc(Cl)c2C)cc1OC	-0.1	-23.0	58.4*	28.0
Cn1cc(CN2CC[C@H]3C[C@H](C(=O)Nc4cccnc4)O[C@@H]3C2)cn1	9.8	-26.6	37.0*	/
O=C1COc2ccc(C(=O)NCc3ccc4c(c3)OCO4)cc2N1	9.0	2.1	0.3	-5.8
COc1cccc(-c2ccc3nc(C4CCN(C(=O)N(C)C)CC4)nn3c2)c1	30.4*	-0.5	15.5	5.5

Screening data as filed in PubChem.
